From PubChem BioAssay AID782 (Emory University Molecular Libraries Screening Center, 2007)
Among all 220,000 compounds or so, about 800 (0.36%) were called active.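 How the source made its calls: active means inhibition above about 30% (limit read from the data); inactive means the rest.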 This excerpt belongs to a sample that is enriched for actives.

These compounds were tested against Eukaryotic translation initiation factor 4E (Mus musculus) + Eukaryotic translation initiation factor 4 gamma 1 (Homo sapiens) (UniProt P63073+Q04637) (assay: blockers of eIF4G binding by eIF4E – biochemical, uHTS, TR-FRET, eIF4GI fragment, primary screen (AID 782;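 further: 0% = full FRET control wells and 100% = background wells lacking eIF4GI fragment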)). Details: TR-FRET eIF4E-eIF4GI(517-606) binding, 2 h; at 21.7 µM; hits give high values.
Chain of Eukaryotic translation initiation factor 4E (Mus musculus) + Eukaryotic translation initiation factor 4 gamma 1 (Homo sapiens) (P63073 whole entry, looked up, the tested form may be a part): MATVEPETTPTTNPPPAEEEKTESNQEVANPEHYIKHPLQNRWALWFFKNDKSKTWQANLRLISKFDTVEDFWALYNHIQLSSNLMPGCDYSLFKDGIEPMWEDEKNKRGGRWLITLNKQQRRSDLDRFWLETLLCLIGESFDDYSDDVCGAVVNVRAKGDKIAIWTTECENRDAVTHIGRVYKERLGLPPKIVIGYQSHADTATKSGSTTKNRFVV
Chain of Eukaryotic translation initiation factor 4E (Mus musculus) + Eukaryotic translation initiation factor 4 gamma 1 (Homo sapiens) (Q04637 whole entry, looked up, the tested form may be a part): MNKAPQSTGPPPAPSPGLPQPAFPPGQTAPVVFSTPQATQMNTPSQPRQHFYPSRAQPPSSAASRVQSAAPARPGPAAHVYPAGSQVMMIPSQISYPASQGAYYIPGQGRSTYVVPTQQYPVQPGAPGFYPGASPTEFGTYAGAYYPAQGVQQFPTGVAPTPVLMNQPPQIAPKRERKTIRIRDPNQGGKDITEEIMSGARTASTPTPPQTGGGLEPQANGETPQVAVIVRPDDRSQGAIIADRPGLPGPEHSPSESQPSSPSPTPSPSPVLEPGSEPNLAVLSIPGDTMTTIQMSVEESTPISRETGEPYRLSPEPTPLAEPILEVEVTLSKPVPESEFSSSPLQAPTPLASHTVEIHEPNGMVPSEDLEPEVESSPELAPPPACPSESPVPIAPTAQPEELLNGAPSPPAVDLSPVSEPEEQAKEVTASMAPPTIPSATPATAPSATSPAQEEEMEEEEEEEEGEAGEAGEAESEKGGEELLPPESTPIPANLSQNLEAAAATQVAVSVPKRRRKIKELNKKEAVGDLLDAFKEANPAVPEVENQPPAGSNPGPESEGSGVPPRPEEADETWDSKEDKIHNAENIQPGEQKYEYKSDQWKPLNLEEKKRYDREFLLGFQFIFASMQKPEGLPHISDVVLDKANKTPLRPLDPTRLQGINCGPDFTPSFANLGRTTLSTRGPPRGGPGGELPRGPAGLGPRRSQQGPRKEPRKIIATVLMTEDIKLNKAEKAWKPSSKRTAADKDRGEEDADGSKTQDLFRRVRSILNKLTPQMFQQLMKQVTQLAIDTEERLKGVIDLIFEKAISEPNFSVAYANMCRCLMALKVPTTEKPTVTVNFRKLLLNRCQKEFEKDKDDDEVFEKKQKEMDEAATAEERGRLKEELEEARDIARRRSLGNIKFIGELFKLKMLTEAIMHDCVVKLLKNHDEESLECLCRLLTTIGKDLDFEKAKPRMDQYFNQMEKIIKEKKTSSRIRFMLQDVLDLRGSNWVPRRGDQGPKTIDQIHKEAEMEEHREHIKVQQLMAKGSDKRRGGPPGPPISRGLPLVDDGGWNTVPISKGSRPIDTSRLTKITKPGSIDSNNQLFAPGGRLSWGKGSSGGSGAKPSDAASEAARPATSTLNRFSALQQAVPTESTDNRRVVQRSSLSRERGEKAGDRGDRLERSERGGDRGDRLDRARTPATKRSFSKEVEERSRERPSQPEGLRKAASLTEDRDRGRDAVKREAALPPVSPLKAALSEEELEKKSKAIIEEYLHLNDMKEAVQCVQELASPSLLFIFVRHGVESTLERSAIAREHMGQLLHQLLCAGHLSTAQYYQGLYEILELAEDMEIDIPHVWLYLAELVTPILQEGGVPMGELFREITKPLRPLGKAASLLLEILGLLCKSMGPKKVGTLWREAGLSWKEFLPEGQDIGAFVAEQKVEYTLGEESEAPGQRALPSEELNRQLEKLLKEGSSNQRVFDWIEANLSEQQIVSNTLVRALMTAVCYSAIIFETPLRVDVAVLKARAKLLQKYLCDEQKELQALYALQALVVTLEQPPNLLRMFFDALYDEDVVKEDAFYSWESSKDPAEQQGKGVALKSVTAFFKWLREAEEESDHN

Row | Compound | inhibition
1 | COC(=O)c1c(C)[nH]c(C)c1-c1ccc([N+](=O)[O-])cc1 | 5.04% (inactive)
2 | C=CCn1c(SCC(=O)Nc2nc3ccccc3s2)nnc1-c1ccccc1O | 6.76% (inactive)
3 | Fc1c(F)c(C(F)(F)F)c(F)c(F)c1N1CCN(c2ccc3nnc(C(F)(F)F)n3n2)CC1 | 35.1% [fluorescence artefact?] (active)
4 | O=C(Cc1c[nH]c2ccccc12)OCCOC(=O)Cc1c[nH]c2ccccc12 | 0.18% (inactive)
5 | Cc1ccnc(NC(=O)C(C)N2C(=O)c3ccccc3C2=O)c1 (stereo not given) | 1.43% (inactive)
6 | CCOc1cc(C(=S)N2CCOCC2)ccc1O | 30.5% [fluorescence artefact?] (active)
7 | Cc1ccc(NC(=S)NC2CCCC2)cc1 | 1.43% (inactive)
8 | CC(=O)c1c(Nc2ccccc2)sc(C(=O)c2ccccc2)c1C | 0.53% (inactive)
9 | COc1ccc(N2CCN(C(=S)Nc3ccc(S(N)(=O)=O)cc3)CC2)cc1 | 2.56% (inactive)
10 | N/C(=N\S(=O)(=O)c1cc(C(F)(F)F)cc(C(F)(F)F)c1)c1cccs1 | 0.14% (inactive)
11 | COC(=O)Cc1csc(/N=C/c2c(O)n(-c3cccc(C(F)(F)F)c3)c(=O)c3ccccc23)n1 | 1.31% (inactive)
12 | COc1ccc([C@H]2[C@H](C(C)=O)N3N=Cc4ccccc4C3C23C(=O)OC(C)(C)OC3=O)cc1 (stereo not given in full) | 34.6% (active)
13 | Nc1nc(SCc2ccccc2Cl)n[nH]1 | -1.58% (inactive)
14 | O=C(NNC1=NCCC1)c1cccc(S(=O)(=O)N2CCCCC2)c1 | 6.05% (inactive)
15 | COC(=O)c1cc2occc2n1Cc1nc(-c2ccccc2C)oc1C | 4.23% (inactive)
16 | COc1ccc(NC(=S)NC2CCS(=O)(=O)C2)cc1 (stereo not given) | 49.7% (active)
17 | C=C1CCN([C@H](C(=O)NCc2cc(OC)c(OC)c(OC)c2)C(C)C)S(=O)(=O)c2ccccc21 | -2.58% (inactive)
18 | O=C(OCC(=O)c1c[nH]c2ccccc12)c1cccc(O)c1 | 49.4% (active)
19 | Cc1ccc(OS(=O)(=O)c2ccc(-c3csc(C)n3)s2)c(C)c1 | -1.07% (inactive)
20 | COc1ccc(-c2ccc(OC(=O)NC3CCS(=O)(=O)C3)cc2)cc1 (stereo not given) | 2.9% (inactive)
21 | CN(C)CCCN(Cc1cc2cc3c(cc2[nH]c1=O)OCCO3)C(=O)NC1CCCCC1 | 2.76% (inactive)
22 | O=C(CN1CCN(c2ccc(O)cc2)CC1)Nc1cc(S(=O)(=O)N2CCOCC2)ccc1Cl | 18.9% (inactive)
23 | CCCc1c(C(=O)Nc2ccc(F)cc2)cnn1-c1ccccc1 | 2.37% (inactive)
24 | Cc1[nH]n(C)c(=O)c1C(=O)c1c(-c2c(Cl)cccc2Cl)noc1C | -1.16% (inactive)
25 | C=CCn1c(N)cc(=O)nc1SCC(=O)Nc1cccc2ccccc12 | 30.1% (active)
